The whole screen tested about 290,000 compounds, of which about 11,000 (3.8%) were called active.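 Rule for the calls: active = mean replicate inhibition above about 79%, with every replicate also reaching it (limit read from the data); inconclusive = only one of the two criteria met; inactive = mean below limit and not every replicate reaching it.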 Shown is part of a subset that was picked to be rich in actives.
The compounds below were run against FAD-linked sulfhydryl oxidase ALR (Homo sapiens) (UniProt P55789) (assay: ALR-catalysed DTT oxidation blockers – biochemical, H2O2 detection, HRP-luminol luminescence, single point, primary screen (AID 485317)). Settings: purified ALR, hits give high values, concentration not given here.
FAD-linked sulfhydryl oxidase ALR (Homo sapiens), sequence (P55789 whole entry, looked up): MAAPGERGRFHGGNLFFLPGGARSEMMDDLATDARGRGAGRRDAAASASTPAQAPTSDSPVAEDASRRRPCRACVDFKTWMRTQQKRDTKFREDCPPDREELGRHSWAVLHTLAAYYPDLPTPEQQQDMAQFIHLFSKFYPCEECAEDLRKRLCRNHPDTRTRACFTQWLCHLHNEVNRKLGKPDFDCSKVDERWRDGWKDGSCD

inhibition, active:
O=C(Nc1ccn(Cc2ccccc2)n1)c1n[nH]c([N+](=O)[O-])c1Cl 93.5%
S=c1[nH]nc(Nc2ccccc2)s1 98.6%
CC(C)NC(=O)NC(=O)COC(=O)c1ccc(NC(=O)CC#N)cc1 98.6%
COc1cc(SC#N)ccc1N=Cc1c(C)[nH]n(-c2ccc(C)cc2)c1=O 99.6%
Cc1ccc(CSCC(N)C(=O)O)cc1 (centres undefined) 99.1%
COc1cc(C(=O)NCc2nnc(SCC(=O)Nc3nc4ccc(C)cc4s3)o2)cc(OC)c1OC 96.6%
CCOC(=O)Cc1csc(NC(=O)CSc2nc(C)cc(=O)[nH]2)n1 98.7%
CC1=C/C(=N\OS(=O)(=O)c2ccccc2)C=CC1=O 98.9%
O=C(NNc1ccccn1)c1ccc(Cl)nc1 91.6%
Cc1ccc(-c2csc(NC(=O)C3=COCCO3)n2)cc1C 83.7%
Cc1cccc(-c2nc(CS(=O)CC(=O)NC(C)CCc3ccccc3)c(C)o2)c1 (centres undefined) 92%
O=C(NCC1CCCO1)c1cc2c([nH]c3ccccc32)c(-c2ccc(F)cc2)n1 (centres undefined) 96.9%
c1ccc(-c2cnc(CN3CCN(c4ccccc4)CC3)o2)cc1 88.2%
Oc1ccc(-c2[nH]ncc2-c2nc3ccccc3s2)c(O)c1 83.3%
CC(C)C[C@@H](N)c1nnc(SCC(=O)c2ccc(Cl)cc2)o1 98.5%
O=C(C[n+]1ccccc1)N/N=C/c1ccc(O)cc1 98.9%
CC(C)c1nc(SCC(=O)Nc2cccc(C(=O)O)c2)c2c3c(sc2n1)CCCC3 98.2%
COCCNC(=S)N(CCc1c(C)[nH]c2ccc(C)cc12)Cc1cccnc1 90.7%
COc1ccc(N/N=C2/CCCCC2=O)cc1 99.4%
CC(C(=O)NC1CCS(=O)(=O)C1)N1C(=O)/C(=C/c2ccc(Cl)cc2)SC1=S (centres undefined) 98.5%

inhibition, inactive:
CCOc1ccc(NC(=O)CN(C)C(=O)Cn2c(=O)cnc3ccccc32)cc1OCC -5.33%
COc1ccc(C(=O)NC(=S)NC2CCCCC2)cc1 3.44%
CCN(C(=O)CSc1ncnc2sccc12)c1c(N)n(Cc2ccccc2)c(=O)[nH]c1=O -0.954%
COc1ccc(C2=NN(c3ccccc3)C(c3cccs3)C2)cc1 (centres undefined) -4.89%
Cc1ccc(C(=O)NC2CCCC(C)C2C)cc1S(=O)(=O)N1CCCCC1 (centres undefined) -6.06%
O=C(OCC(=O)N1CCCCCC1)c1ccc(Cl)nc1 8.08%
O=C(c1ccc(N2CCOCC2)c([N+](=O)[O-])c1)N1CCN(c2ccccc2F)CC1 0.595%
CC1(C)CC(=O)C=C(c2cccc3c2Oc2ccccc2S3)C1 -3.51%
Nc1ccccc1Sc1cc(Cl)nnc1Cl 1.19%
CN(C(=O)COC(=O)Cc1ccccc1[N+](=O)[O-])C1CCS(=O)(=O)C1 (centres undefined) -19.5%
C=CCn1c(-c2sc(-c3ccccc3)nc2C)n[nH]c1=S 8.68%
COc1cc(OC)nc(NC(=O)CCl)n1 6.07%
CC(C)(C)OC(=O)C[C@@H]1C/C=C\C[C@@H](CC(=O)N[C@H](CO)Cc2ccccc2)C(=O)NCCOC1=O 1.41%
COc1cc(OC)cc(-c2c(C#Cc3ccsc3)c3cc(-c4ccc(OC)cc4F)ccc3n2C)c1 -17.2%
Cc1cccc(-n2cnc(C(=O)NNC(=S)Nc3ccccc3)c2)n1 47.8%
C[C@]12CC[C@H](O)CC1=CCC1C2CC[C@@]2(C)C1CC[C@@H]2NC(=O)CCC(=O)O (some centres undefined) -3.02%
COc1ccccc1C(CNC(=O)c1cccc(NS(=O)(=O)c2ccc(Br)cc2)c1)N(C)C (centres undefined) -2.7%
O=C(Nc1ccccc1N1CCCC1)c1ccc(F)c(S(=O)(=O)N2CCOCC2)c1 43.8%
CC(OC(=O)CCC(=O)c1ccccc1)C(=O)Nc1ccc(F)cc1 (centres undefined) -4.58%
O=C1CC[C@H](O)CCN1[C@H](CSc1ccc(Br)cc1)Cc1ccccc1 11.4%
Cc1onc(-c2ccccc2Cl)c1C(=O)N(Cc1ccc(N(C)C)cc1)C(C)C 9.74%
O=c1cnnc(Nc2ccccc2)[nH]1 1.2%
CCOc1ccc(NC(=O)CN2CCN(CC(=O)Nc3ccc(OC)cc3)CC2)cc1 -10.2%
CC1(C)O[C@@H]2[C@H](O1)[C@@H](CO)O[C@H]2n1c(N2CCCCC2)nc2c(N)ncnc21 1.47%
O=C(COC(=O)c1ccc(Br)o1)NC12CC3CC(CC(C3)C1)C2 -1.81%
Cc1cc(C)c(C)c(S(=O)(=O)Nc2cccnc2)c1C -4.67%
COc1cccc2sc(Nc3nc(C)c(C(C)=O)s3)nc12 32.7%
CCOc1ccc(CCNC(=O)C2=C(C)C(=O)OC23CCC(C)CC3)cc1OCC (centres undefined) -1.93%
COc1ccc(S(=O)(=O)N2CCN(CC(=O)NCC3(N4CCOCC4)CCCCC3)CC2)cc1 -0.676%
CCOc1cc(/C=C2\C(=N)N3N=C(C)SC3=NC2=O)ccc1OCCOc1ccccc1 -3.65%
C[C@H](NC(=O)c1ccccc1Cl)C(=O)OCC(=O)N1CCN(c2ccccc2)CC1 50.7%
O=C(COC(=O)c1ncc(Cl)c(Cl)c1Cl)NCc1ccccc1 -2.75%
Cc1nnsc1C(=O)N/N=C/c1ccccc1Cl -1.47%
CCOC(=O)CSc1nc2ccc(C)cc2[nH]1 -3.78%
Cc1nn(CC#N)c(=O)n1N(C)c1ncc(C(F)(F)F)cc1Cl 0.914%
Cc1onc(C(=O)NN)c1-c1csc(COc2ccccc2)n1 -2.47%
COc1ccc(-c2cc(C(=O)N(C)CC(=O)Nc3ccccc3Cl)c3ccccc3n2)cc1OC -3.41%
COc1ccccc1CNS(=O)(=O)c1cc2c3c(c1)CCC(=O)N3CCC2 -0.847%
Cc1ccc2nc(SCC(=O)NC3CCCC3)[nH]c2c1 18.7%
CN(NS(=O)(=O)c1cccs1)c1ncc(C(F)(F)F)cc1Cl -1.63%
Cc1ccccc1C(=O)NCC(c1ccco1)N1CCc2ccccc21 (centres undefined) 27%
O=C(Nc1ccccc1N1CCCCC1)c1ccc2nccnc2c1 -6.64%
COc1ccc(CCNC(=O)CS(=O)(=O)Cc2nc(-c3ccc(C)cc3)oc2C)cc1OC 21.5%
COc1cccc2[nH]c(C(=O)NCCc3ccccc3)cc12 -7.11%
CC(=O)c1c(OCC(=O)N(C)C2CCCCC2)ccc2c(C)cc(=O)oc12 -4.49%
COc1ccc(OCC(=O)NNC(=O)C2CCC2)cc1 -2.8%
O=C(CC(O)(C(F)(F)F)C(F)(F)F)Nc1ccc(Cl)c(Cl)c1 31.6%
Cc1nc2cc(NC(=O)Nc3cccc(F)c3)ccc2n1C -7.89%
Cc1cc(=O)[nH]c(SCC(=O)Nc2ccc(Br)cc2)n1 -7.33%
Cc1cccc(C(=O)N2CCC(c3nc4ccccc4s3)CC2)c1 -11.6%
O=C(COc1ccccc1)N1CCN=C1SCc1cccc(F)c1 15.7%
O=C(CN1CCN(c2ccccn2)CC1)Nc1ccc(Br)cc1 -8.03%
COc1cc(OC)cc(C(=O)N[C@H](C(=O)NNC(=O)c2ccc(Br)cc2)C(C)C)c1 -9.81%
Cc1nc2ccc(C(=O)O)cc2[nH]1 -25.4%
Cc1ccc(Nc2nnc(SC(C)C(=O)NC3CC3)s2)cc1 (centres undefined) 7.72%
O=C(COC(=O)C1(c2ccc(F)cc2)CCCC1)N1CCNC1=O 1.5%
CCCCNC(=O)CSc1nccn1Cc1ccccc1 11.9%
COc1ccc2c(c1)CCNC2Cc1ccc(OC)c(O)c1 (centres undefined) 22%
CN(CC(=O)NC1CCCCC1)S(=O)(=O)c1ccc(Br)s1 -15%
CCOc1ccc(C(=O)Nc2cc(Cl)ccc2-n2cncn2)cc1OC -4.75%
Nc1nc(-c2ccccc2)cc(-c2ccccc2)n1 -2.58%
O=C(O[C@@H]1[C@H](Cc2ccccc2)NS(=O)(=O)[C@H]2C[C@@H]3C=C[C@]12O3)c1ccccc1Br 6.25%
Cn1c(CC(=O)NNC(=O)c2ccccc2F)nc2ccccc21 -4.08%
Cc1cccc(N2CCN(C(c3ccccc3)c3nnnn3CC3CCCO3)CC2)c1C (centres undefined) -2.29%
COc1ccc2c(c1)O/C(=C\c1ccccc1O)C2=O 0.703%
CCOc1ccc(NC(=O)c2ccc(NC(=O)COC(=O)c3ccc(NC(=O)CC#N)cc3)cc2)cc1 1.83%
CCC(C)N(C(=O)COC(=O)c1nc(Cl)ccc1Cl)C1CCS(=O)(=O)C1 (centres undefined) 0.398%
Cc1nnsc1C(=O)Nc1cccc(Cl)c1C -1.48%
CC1CCC(NC(=O)CNC(=O)c2ccc3ccccc3c2)CC1 (centres undefined) -7.47%
COc1ccc(COC(=O)N/N=C(\C)CC(=O)Nc2ccc(Cl)cc2)cc1 -4.07%
COc1ccc(C(=O)NC2CC(C)(C)Cc3c2cnn3-c2ccccc2)c(OC)c1 (centres undefined) 0.864%
CC(NC(=O)COC(=O)c1ccc2ccccc2n1)c1ccccc1 (centres undefined) -0.035%
Cc1cc(/C=N/n2cnnc2)c(C)n1-c1cccc(C(=O)O)c1 2.1%
CC(C)NC(=O)c1ccc(Sc2ccccc2)c([N+](=O)[O-])c1 5.17%

— PubChem BioAssay AID485317 (Broad Institute, 2010)
